Bioassay records deposited in PubChem by The Scripps Research Institute Molecular Screening Center.
Sampled rows, rich in hits. Any-hit rate of the full collection: about 2.5%.
PRMT1 FP inh: PRMT1 (human) inhibition, primary screen. recombinant PRMT1, activity-based probe fluorescence polarization. inhibition, % at 2.79 µM. 370,000 compounds, 1.3% hits. AID 652257;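 active = inhibition above about 21% made by adding two undisclosed values, limit read from the data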
LEDGF integ inh: blocks HIV-1 LEDGF/p75-dependent DNA integration; 370,000 compounds, 0.64% hits; inhibition, % at 3.7 µM; AID 743269; TR-FRET IN-LEDGF/p75 DNA integration, Eu/Cy5;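 active = inhibition above the screen-wide mean plus 3 SD, cut at about 13% in these data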;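 also: signal is the Cy5 over europium emission ratio at 671 and 618 nm; 0% = plate median of compound wells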
UHRF1 binding: UHRF1 methyl-DNA binding inhibition; UHRF1 binding to methylated oligo, TR-FRET; inhibition, % at 4.4 µM; 370,000 compounds, 0.75% hits; AID 687016; in the data active = inhibition above about 21%;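 also: UHRF1 SRA domain binding a hemimethylated CpG hairpin DNA probe; 0% = median of test compound wells and 100% = reference inhibitor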
Target sequence (Q96T88 whole entry, looked up, the tested form may be a part): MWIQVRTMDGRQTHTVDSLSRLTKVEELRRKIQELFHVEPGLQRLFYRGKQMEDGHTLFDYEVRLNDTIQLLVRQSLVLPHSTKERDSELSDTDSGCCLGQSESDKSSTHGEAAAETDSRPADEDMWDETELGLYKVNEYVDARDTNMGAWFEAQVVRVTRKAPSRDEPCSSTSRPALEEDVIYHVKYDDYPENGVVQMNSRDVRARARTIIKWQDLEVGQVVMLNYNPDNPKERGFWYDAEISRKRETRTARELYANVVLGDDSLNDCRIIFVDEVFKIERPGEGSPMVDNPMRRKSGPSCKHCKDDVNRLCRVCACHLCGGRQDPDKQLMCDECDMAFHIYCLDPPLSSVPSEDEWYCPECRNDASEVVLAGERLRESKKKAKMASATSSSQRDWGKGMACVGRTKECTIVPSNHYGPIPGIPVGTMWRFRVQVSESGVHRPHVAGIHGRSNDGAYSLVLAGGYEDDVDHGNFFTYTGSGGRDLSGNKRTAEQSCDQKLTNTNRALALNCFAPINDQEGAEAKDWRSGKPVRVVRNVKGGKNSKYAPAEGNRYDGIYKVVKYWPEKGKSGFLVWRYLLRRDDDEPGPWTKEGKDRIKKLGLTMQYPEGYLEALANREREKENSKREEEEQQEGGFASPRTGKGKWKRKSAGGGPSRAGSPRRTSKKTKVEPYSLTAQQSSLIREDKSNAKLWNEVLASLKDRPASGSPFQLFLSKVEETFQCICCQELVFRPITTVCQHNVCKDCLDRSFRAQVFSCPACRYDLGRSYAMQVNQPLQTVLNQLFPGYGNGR
MBD2 inh: inhibitors of human MBD2 binding to methylated oligonucleotide; TR-FRET; inhibition, % at 4.4 µM; 370,000 compounds, 0.31% hits; in the data active = inhibition above about 13%
* = called active by the depositor.

CCN1CCN(C2=C(NS(=O)(=O)c3ccc(Br)cc3)C(=O)c3ccccc3C2=O)CC1 was read as PRMT1 FP inh 22*, LEDGF integ inh 9, UHRF1 binding -3 and MBD2 inh -10.
Cc1nc2[nH]c(=S)[nH]c(=O)c2nc1C was read as PRMT1 FP inh 1, LEDGF integ inh 3, UHRF1 binding 2 and MBD2 inh -1.
Screening Cc1ccc2nc(-c3ccc(F)cc3)c(CC3CCCCC3)n2c1 returned PRMT1 FP inh 10, LEDGF integ inh -2, UHRF1 binding 21* and MBD2 inh 13.
COCCCN(C(=O)CSc1nc2ccccc2c(=O)n1C)c1c(N)n(Cc2ccccc2)c(=O)[nH]c1=O was read as PRMT1 FP inh 23*, LEDGF integ inh -2, UHRF1 binding 4 and MBD2 inh 1.
`C[C@H](CO)N1C[C@H](C)[C@H](CN(C)S(=O)(=O)c2ccc(-n3cccn3)cc2)OCc2cnnn2CCCC1=O` gave PRMT1 FP inh -6, LEDGF integ inh -1, UHRF1 binding 2 and MBD2 inh -6.
Screening Cc1ccc(NC(=O)/C(=C\c2cccnc2)NC(=O)c2ccccc2)cc1 returned PRMT1 FP inh 0, LEDGF integ inh -2, UHRF1 binding 21* and MBD2 inh 7.
For O=C(Cn1nnc(-c2ccccc2)n1)Nc1cccc(S(=O)(=O)N2CCOCC2)c1 the results were PRMT1 FP inh 0, LEDGF integ inh 1, UHRF1 binding 29* and MBD2 inh 4.
Screening O=C(c1ccc(=O)oc1)N1CCCc2ccccc21 returned PRMT1 FP inh 18, LEDGF integ inh 22*, UHRF1 binding 17 and MBD2 inh 4.
`COc1ccccc1Cc1c(C(C)(C)C)nc2ccc(C)cn12` gave PRMT1 FP inh 2, LEDGF integ inh -2, UHRF1 binding 23* and MBD2 inh 2.
`COc1cccc(NC(=O)C2(C)CCN2C(=O)C2CCCCC2)c1` (stereo not given) gave PRMT1 FP inh 2, LEDGF integ inh 4, UHRF1 binding 5 and MBD2 inh 2.
Screening COc1ccc(O)c(/C=C2/SC(=S)N(Cc3ccccc3)C2=O)c1 returned PRMT1 FP inh 23*, LEDGF integ inh -2, UHRF1 binding 3 and MBD2 inh 3.
COc1ccc(NC(=O)C[C@H]2C(=O)N(c3ccccc3)C[C@@H]2C)cc1 was read as PRMT1 FP inh 2, LEDGF integ inh -1, UHRF1 binding 0 and MBD2 inh 1.
`CCOC(=O)[C@@]12CN(C(=O)OC(C)(C)C)CC=C1N(Cc1ccc(OC)cc1)C(=O)[C@H]2CC(=O)NCc1cccs1` gave PRMT1 FP inh 2, LEDGF integ inh 4, UHRF1 binding 0 and MBD2 inh -1.
CCn1ccc(C(=O)NC2=NCCS2)n1 was read as PRMT1 FP inh 24*, LEDGF integ inh 1, UHRF1 binding -3 and MBD2 inh -3.
For CC(=O)c1cc(C)c(OCc2cn(CC(=O)c3ccc(O)cc3)nn2)c(C)c1 the results were PRMT1 FP inh 1, LEDGF integ inh 5, UHRF1 binding 21* and MBD2 inh 9.
`COc1ccc(N2C(=O)CCC(C(=O)NCCCN3CCC(C)CC3)C2c2ccc(OC)c(OC)c2)cc1` (stereo not given) gave PRMT1 FP inh -1, LEDGF integ inh -1, UHRF1 binding -1 and MBD2 inh -3.
`COc1ccc(Cl)cc1NC(=O)Cn1c(=O)n2nc(C)nc2c2ccccc21` gave PRMT1 FP inh -1, LEDGF integ inh -2, UHRF1 binding 70* and MBD2 inh 3.
O=C1C(NC(=O)N2c3ccccc3C=Cc3ccccc32)CCCCN1Cc1ccc(Cl)cc1 (stereo not given) was read as PRMT1 FP inh 5, LEDGF integ inh -4, UHRF1 binding 27* and MBD2 inh 1.
`CC1(Cc2ccc(F)cc2)C(=O)Nc2ccc(-c3cccnc3)cc21` (stereo not given) gave PRMT1 FP inh 4, LEDGF integ inh 0, UHRF1 binding 3 and MBD2 inh 7.
`COc1ccc2c(c1)-c1nc(NC(=O)c3ccco3)sc1CC2` gave PRMT1 FP inh 0, LEDGF integ inh 0, UHRF1 binding -3 and MBD2 inh -2.
Screening CCN(CC)c1ccc(/C=C/c2ccc3ccc(OC)cc3[n+]2CC)cc1 returned PRMT1 FP inh 0, LEDGF integ inh 3, UHRF1 binding -2 and MBD2 inh -19.
Screening O=C(C1CC12CCCC2)N1CCC(CO)(Cc2ccccc2Cl)CC1 (stereo not given) returned PRMT1 FP inh 1, LEDGF integ inh -4, UHRF1 binding 45* and MBD2 inh 4.
CN(C)CCCN1c2ccc([N+](=O)[O-])cc2CCc2cc([N+](=O)[O-])ccc21 was read as PRMT1 FP inh 22*, LEDGF integ inh 0, UHRF1 binding 0 and MBD2 inh -9.
Screening Cc1nc2ccccc2c(=O)n1-c1cccc(NC(=O)c2cccs2)c1 returned PRMT1 FP inh -1, LEDGF integ inh -2, UHRF1 binding 1 and MBD2 inh 0.
Screening CC(C)(C)N1Cc2nnn(CC3CCCCC3)c2-c2ccccc2S1(=O)=O returned PRMT1 FP inh 0, LEDGF integ inh 2, UHRF1 binding 2 and MBD2 inh -3.
`CC1CCN(C(=S)NC(=O)c2ccc(C(C)(C)C)cc2)CC1` gave PRMT1 FP inh 7, LEDGF integ inh 11, UHRF1 binding 0 and MBD2 inh -2.
Screening CC(C)Cn1cnc2c1c(=O)[nH]c(=O)n2Cc1ccccc1 returned PRMT1 FP inh -5, LEDGF integ inh 1, UHRF1 binding -1 and MBD2 inh 3.
`COC(=O)C(C(=O)OC)c1ccc(-n2cccc2)cc1` gave PRMT1 FP inh 4, LEDGF integ inh -7, UHRF1 binding 4 and MBD2 inh -1.
For Cc1ccc2sc(C)[n+](CCCS(=O)(=O)[O-])c2c1 the results were PRMT1 FP inh 38*, LEDGF integ inh -5, UHRF1 binding -2 and MBD2 inh 1.
COc1cccc(C(O)c2nc(-c3cnn(C)c3)cs2)c1 (stereo not given) was read as PRMT1 FP inh -4, LEDGF integ inh 0, UHRF1 binding 2 and MBD2 inh 0.
Screening C#CCOCCOCCOCCNc1nc(N2CCOCC2)nc(N2CCN(C(=O)CCCCCCCCCCNC(=O)[C@@H]([C@H](C)CC)n3cc(CCCCCN)nn3)CC2)n1 returned PRMT1 FP inh 6, LEDGF integ inh 6, UHRF1 binding 22* and MBD2 inh 8.
`CC(C(=O)NN=C(c1ccccc1)c1ccccc1)N1CCOCC1` (stereo not given) gave PRMT1 FP inh 2, LEDGF integ inh -4, UHRF1 binding -1 and MBD2 inh -2.
For CCCc1cc(=O)oc2cc(C)c(CN3CCCC3)c(O)c12 the results were PRMT1 FP inh 4, LEDGF integ inh 13*, UHRF1 binding 10 and MBD2 inh 7.
`C/C(=N/NC(=O)c1ccoc1C)c1cccs1` gave PRMT1 FP inh -7, LEDGF integ inh 5, UHRF1 binding -2 and MBD2 inh 3.
`COc1ccccc1N1CCN(C(=O)c2ccc3c(c2)CCN3S(C)(=O)=O)CC1` gave PRMT1 FP inh 3, LEDGF integ inh 3, UHRF1 binding 0 and MBD2 inh -2.
